# Measurements taken from the supplement of paper PMC11732987, “Enantioselective OTUD7B fragment discovery through chemoproteomics screening and high-throughput optimisation” (Communications Chemistry, 2025).
# A number with no mark means an inactive call.
# How the values were obtained:
# Assay in all cases: log2 ratio of Biotin-Ahx-Ub-VS probe labelling (fragment/DMSO); higher = less target engagement (more negative = stronger competition), active = hit call of the paper (q ≤ 0.05, log2 ratio ≤ -1)
# Settings in all cases: compound concentration: 200 uM; treatment time: 3 h
# [1] = target: T1, USP19 (UniProt O94966)
# T1 sequence (whole entry): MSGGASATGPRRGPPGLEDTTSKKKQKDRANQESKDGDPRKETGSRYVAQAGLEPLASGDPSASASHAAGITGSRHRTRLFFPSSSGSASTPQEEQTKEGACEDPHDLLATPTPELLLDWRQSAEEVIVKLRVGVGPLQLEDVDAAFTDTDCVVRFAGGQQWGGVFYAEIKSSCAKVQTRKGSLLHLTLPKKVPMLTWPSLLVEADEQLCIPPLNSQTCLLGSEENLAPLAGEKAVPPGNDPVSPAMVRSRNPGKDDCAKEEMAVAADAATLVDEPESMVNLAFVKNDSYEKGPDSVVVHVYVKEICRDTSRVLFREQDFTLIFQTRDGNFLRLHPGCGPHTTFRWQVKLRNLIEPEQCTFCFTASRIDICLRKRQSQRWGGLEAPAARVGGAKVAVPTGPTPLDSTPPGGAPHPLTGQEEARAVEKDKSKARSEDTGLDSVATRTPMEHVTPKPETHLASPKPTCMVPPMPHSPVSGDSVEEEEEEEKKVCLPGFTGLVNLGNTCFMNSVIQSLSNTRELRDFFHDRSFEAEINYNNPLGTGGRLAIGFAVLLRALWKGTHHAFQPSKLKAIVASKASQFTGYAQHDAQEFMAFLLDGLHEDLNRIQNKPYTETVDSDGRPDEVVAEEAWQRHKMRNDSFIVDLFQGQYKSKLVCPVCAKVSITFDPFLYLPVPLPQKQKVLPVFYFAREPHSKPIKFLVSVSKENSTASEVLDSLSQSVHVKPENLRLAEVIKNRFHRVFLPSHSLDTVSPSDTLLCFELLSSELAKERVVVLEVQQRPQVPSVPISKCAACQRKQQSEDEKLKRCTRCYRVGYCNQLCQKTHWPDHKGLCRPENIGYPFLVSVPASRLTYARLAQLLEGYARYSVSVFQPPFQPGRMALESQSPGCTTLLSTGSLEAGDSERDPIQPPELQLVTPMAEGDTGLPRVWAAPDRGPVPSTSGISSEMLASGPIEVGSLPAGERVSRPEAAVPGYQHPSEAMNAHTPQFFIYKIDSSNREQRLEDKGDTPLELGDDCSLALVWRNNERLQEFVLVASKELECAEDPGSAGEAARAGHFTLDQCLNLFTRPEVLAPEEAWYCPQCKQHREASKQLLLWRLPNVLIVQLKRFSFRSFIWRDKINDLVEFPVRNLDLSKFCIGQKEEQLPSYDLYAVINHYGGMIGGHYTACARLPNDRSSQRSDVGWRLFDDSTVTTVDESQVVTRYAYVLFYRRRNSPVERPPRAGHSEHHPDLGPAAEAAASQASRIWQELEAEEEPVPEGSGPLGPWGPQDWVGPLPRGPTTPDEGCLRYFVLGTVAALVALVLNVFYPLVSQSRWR
# Procedure, shortened: (§1)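 Values give the average log2 ratio of fragment to vehicle, assessed by unpaired t-test on global-median-normalised Spectronaut label-free quantities. Proteins needed ≥2 unique peptides. HEK293T lysate (495 µg per sample) was treated in triplicate with fragment at 200 µM or vehicle for 3 h and then with Biotin-Ahx-Ub-VS at 0.5 µM final for 1 h. Labelled DUBs were NeutrAvidin-enriched, digested and run by diaPASEF LC-MS/MS.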
# [2] = target: T2, USP22 (UniProt Q9UPT9)
# T2 sequence (whole entry): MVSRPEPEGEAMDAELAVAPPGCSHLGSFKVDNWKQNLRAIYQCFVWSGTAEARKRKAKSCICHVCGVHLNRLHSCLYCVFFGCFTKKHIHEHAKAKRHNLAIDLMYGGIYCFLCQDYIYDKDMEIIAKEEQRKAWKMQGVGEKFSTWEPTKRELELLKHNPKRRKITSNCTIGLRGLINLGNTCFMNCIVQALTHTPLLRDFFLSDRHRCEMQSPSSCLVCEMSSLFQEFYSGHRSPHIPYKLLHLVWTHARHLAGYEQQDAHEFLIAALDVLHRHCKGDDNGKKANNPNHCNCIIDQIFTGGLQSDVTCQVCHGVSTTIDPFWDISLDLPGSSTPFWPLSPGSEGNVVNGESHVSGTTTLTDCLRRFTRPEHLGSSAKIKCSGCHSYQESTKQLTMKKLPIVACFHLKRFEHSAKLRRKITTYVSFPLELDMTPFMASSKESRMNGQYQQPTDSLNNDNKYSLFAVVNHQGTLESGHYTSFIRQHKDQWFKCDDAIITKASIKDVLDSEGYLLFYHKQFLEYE
# Procedure, shortened: as §1
# [3] = target: USP24 (UniProt Q9UPU5)
# Sequence of USP24 (Q9UPU5 whole entry): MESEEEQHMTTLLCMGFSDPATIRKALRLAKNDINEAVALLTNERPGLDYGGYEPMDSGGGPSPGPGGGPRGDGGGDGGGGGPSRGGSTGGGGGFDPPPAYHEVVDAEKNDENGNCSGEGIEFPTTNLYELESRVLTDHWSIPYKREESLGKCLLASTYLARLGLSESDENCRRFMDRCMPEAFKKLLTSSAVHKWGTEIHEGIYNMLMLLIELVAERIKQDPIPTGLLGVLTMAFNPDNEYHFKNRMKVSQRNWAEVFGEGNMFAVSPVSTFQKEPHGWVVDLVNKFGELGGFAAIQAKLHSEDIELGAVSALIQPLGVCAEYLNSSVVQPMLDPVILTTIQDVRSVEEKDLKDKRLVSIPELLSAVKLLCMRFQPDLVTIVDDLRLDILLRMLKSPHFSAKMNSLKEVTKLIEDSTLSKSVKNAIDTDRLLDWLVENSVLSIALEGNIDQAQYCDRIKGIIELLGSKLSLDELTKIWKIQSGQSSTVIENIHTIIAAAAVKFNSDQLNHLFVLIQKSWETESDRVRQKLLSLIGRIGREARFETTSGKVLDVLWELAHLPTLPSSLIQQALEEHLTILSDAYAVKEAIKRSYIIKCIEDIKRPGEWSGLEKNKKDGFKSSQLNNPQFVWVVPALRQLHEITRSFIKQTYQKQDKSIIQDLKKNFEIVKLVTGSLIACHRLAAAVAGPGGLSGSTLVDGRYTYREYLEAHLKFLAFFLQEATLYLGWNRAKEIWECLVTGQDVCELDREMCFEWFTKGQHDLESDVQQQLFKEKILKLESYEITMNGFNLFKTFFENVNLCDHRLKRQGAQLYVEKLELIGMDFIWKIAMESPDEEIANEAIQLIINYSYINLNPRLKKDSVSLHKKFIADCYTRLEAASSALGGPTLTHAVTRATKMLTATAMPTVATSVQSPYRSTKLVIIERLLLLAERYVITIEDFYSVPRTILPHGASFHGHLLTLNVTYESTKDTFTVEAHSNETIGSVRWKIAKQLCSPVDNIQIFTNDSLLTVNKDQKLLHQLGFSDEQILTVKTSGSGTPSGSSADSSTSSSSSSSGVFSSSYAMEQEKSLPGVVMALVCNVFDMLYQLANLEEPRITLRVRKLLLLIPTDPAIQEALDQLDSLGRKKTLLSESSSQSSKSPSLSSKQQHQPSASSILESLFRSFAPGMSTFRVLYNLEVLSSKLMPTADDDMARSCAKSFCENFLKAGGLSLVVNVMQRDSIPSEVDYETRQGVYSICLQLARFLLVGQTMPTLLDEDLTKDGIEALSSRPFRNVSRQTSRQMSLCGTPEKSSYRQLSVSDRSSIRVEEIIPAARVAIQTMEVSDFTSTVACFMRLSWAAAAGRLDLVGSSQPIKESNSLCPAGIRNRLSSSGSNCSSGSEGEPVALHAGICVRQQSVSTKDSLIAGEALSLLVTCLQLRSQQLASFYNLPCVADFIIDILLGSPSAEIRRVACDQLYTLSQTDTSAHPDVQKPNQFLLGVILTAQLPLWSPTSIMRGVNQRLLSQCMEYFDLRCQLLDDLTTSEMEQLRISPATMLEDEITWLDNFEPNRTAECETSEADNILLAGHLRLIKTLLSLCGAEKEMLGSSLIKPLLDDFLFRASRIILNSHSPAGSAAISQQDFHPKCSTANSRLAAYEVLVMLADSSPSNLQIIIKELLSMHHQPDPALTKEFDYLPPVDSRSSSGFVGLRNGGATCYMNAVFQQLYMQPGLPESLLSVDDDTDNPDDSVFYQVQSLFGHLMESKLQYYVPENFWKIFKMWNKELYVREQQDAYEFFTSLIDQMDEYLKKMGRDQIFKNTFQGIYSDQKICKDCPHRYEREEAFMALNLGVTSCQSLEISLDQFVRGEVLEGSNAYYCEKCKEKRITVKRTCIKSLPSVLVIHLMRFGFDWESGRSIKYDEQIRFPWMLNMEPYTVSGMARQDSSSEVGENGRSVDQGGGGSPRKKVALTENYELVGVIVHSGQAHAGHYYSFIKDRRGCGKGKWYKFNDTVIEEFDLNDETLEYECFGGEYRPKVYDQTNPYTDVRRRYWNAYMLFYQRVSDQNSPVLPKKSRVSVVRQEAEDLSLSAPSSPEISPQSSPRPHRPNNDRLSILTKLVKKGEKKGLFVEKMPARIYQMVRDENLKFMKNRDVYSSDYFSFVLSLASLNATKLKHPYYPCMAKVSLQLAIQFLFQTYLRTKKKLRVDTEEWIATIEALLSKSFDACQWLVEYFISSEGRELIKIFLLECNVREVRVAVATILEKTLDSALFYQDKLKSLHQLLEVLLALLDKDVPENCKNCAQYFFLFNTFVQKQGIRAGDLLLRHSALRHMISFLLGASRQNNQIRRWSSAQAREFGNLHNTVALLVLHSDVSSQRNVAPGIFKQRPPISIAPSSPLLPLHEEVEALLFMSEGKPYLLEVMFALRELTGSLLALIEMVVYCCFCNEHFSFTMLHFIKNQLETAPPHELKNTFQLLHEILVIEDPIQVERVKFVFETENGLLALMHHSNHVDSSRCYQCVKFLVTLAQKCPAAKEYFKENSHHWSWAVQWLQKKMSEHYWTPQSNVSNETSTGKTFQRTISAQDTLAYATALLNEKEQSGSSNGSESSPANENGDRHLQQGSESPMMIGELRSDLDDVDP
# Procedure, shortened: as §1
# [4] = target: T3, USP25 (UniProt Q9UHP3)
# T3 sequence (whole entry): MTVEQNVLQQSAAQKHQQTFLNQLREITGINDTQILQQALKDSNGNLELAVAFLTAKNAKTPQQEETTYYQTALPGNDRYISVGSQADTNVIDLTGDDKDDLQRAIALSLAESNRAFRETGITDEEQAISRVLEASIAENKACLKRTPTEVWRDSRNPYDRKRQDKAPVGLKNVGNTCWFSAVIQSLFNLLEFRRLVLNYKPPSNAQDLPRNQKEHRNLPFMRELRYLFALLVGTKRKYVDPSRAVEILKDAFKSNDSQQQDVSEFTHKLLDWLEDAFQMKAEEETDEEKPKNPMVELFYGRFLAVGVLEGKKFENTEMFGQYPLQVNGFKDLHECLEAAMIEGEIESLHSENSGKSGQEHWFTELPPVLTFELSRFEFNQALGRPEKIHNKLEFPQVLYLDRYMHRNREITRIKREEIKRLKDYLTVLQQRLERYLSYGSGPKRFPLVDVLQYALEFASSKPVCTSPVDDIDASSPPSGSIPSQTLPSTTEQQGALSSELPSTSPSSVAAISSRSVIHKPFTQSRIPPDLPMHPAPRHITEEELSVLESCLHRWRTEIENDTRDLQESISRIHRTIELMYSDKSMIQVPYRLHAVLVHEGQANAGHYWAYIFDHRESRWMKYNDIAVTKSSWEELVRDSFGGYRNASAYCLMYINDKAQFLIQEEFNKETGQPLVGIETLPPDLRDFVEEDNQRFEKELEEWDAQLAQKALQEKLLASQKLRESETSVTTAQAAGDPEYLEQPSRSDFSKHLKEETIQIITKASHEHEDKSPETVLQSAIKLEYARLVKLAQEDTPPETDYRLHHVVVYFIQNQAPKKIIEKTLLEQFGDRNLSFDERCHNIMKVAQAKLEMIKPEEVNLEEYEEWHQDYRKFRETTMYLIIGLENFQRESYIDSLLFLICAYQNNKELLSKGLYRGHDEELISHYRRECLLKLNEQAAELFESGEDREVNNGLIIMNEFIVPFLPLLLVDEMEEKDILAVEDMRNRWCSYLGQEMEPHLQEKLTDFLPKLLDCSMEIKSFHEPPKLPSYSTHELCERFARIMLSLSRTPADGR
# Procedure, shortened: as §1
# [5] = target: T4, USP28 (UniProt Q96RU2)
# T4 sequence (whole entry): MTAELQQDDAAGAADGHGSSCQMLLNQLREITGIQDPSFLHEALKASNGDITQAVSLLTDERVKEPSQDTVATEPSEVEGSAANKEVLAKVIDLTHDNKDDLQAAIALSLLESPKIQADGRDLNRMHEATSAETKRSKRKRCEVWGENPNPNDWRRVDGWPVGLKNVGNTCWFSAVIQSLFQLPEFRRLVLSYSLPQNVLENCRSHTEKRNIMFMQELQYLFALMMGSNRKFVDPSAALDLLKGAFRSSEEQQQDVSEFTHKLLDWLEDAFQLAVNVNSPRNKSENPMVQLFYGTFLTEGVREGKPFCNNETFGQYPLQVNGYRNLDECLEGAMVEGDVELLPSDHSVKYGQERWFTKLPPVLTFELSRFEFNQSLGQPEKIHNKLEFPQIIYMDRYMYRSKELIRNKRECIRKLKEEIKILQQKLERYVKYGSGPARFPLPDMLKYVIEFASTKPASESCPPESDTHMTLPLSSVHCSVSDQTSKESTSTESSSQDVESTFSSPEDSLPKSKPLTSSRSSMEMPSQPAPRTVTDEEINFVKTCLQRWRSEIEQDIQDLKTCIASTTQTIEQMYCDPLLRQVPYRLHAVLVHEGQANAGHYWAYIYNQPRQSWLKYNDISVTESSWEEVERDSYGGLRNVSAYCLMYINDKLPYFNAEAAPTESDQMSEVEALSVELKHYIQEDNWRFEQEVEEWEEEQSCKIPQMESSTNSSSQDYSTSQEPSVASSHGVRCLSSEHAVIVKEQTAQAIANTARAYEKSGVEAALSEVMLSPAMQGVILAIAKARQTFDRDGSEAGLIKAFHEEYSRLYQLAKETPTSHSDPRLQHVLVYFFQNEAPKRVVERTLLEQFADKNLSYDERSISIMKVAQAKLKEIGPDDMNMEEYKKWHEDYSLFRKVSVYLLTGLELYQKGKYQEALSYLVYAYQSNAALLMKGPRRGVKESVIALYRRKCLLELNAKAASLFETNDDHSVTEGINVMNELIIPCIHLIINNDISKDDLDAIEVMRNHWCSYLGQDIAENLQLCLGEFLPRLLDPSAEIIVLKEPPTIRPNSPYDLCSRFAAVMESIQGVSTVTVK
# Procedure, shortened: as §1
smiles,measurement,setting,value
Cc1c(C#N)c(NC(=O)CCl)n(Cc2ccco2)c1C,log2 ratio of Biotin-Ahx-Ub-VS probe labelling,[1],-0.239
same,log2 ratio of Biotin-Ahx-Ub-VS probe labelling,[2],-0.178
same,log2 ratio of Biotin-Ahx-Ub-VS probe labelling,[3],-0.837
same,log2 ratio of Biotin-Ahx-Ub-VS probe labelling,[4],-1.24 (active)
same,log2 ratio of Biotin-Ahx-Ub-VS probe labelling,[5],-1.76 (active)
